What all share (experiment): DAPPL (digital affinity profiling via proximity ligation, sequencing); 10 mM Tris-HCl pH 7.5, 50 mM NaCl, 1 mM DTT, 4% glycerol, room temperature, 30 min; GST-TFs on glutathione beads, 16-mer random dsDNA library, 0.1% formaldehyde crosslink after washing; high values mean tight binding
One test deals with T1, FEV (Homo sapiens, UniProt Q99581 1-238).
T1 sequence: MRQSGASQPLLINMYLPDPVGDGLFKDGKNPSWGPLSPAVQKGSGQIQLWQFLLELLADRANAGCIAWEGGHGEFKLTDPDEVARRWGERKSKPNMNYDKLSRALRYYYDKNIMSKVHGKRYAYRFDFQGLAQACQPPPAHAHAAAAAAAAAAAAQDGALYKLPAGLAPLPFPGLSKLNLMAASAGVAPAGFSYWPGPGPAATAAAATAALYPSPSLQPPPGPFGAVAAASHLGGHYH
The conditions noted are these: protein: recombinant; tags: N-terminal GST; dsDNA, one strand shown. Summed up: (§1)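 A tag-only sample was pooled with DNA-barcoded human transcription factors that had been expressed in yeast as GST fusions and captured on glutathione beads. The pools were incubated for 30 min at room temperature with 200 nmole of a random double-stranded 16-mer DNA library in Tris/NaCl/DTT/glycerol buffer, then washed, crosslinked with 0.1% formaldehyde, proximity-ligated (BsaI/T4 ligase, 1 h, 37 °C), PCR-amplified and sequenced on an Illumina NextSeq500. Binding signal is each hexamer's read frequency for a factor divided by its frequency for the tag-only sample.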

In the next test the target is ETV5 (Homo sapiens, UniProt P41161 1-510). The conditions noted are these: protein: recombinant; tags: N-terminal GST; dsDNA, one strand shown. Summed up:
as §1

The next test deals with HSF1 (Homo sapiens, UniProt Q00613 1-529). The note with it: protein: recombinant; tags: N-terminal GST; chain copies: 3; dsDNA, one strand shown. Summed up:
as §1

The target of another test is T2, SPIC (Homo sapiens, UniProt Q8N5J4 1-248).
T2 sequence: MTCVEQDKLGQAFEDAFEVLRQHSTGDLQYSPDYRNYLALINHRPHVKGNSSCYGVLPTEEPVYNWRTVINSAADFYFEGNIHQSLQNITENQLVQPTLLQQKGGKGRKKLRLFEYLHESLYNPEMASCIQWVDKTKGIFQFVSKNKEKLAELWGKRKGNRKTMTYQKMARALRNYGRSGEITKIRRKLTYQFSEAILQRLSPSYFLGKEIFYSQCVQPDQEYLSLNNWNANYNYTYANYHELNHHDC
The conditions noted are these: protein: recombinant; tags: N-terminal GST; dsDNA, one strand shown. Summed up: as §1

The target in the next test is ELF4 (Homo sapiens, UniProt Q99607 1-663). The conditions noted are these: protein: recombinant; tags: N-terminal GST; dsDNA, one strand shown. Summed up: as §1
Another test deals with T3, ELK4 (Homo sapiens, UniProt P28324-2 1-405).
T3 sequence: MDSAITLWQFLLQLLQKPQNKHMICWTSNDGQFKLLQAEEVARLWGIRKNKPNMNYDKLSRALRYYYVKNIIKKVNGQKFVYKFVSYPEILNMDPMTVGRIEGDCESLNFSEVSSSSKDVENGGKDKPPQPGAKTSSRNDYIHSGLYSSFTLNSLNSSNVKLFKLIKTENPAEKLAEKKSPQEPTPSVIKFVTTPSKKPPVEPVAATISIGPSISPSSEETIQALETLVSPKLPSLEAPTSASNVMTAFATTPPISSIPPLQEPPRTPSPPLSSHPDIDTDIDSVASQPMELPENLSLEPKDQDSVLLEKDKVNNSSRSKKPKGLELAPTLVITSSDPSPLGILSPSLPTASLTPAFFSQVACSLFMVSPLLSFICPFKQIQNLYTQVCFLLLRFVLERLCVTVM
The note with it: protein: recombinant; tags: N-terminal GST; dsDNA, one strand shown. Summed up:
as §1

In the next test the target is T4, ETV2 (Homo sapiens, UniProt O00321 1-342).
T4 sequence: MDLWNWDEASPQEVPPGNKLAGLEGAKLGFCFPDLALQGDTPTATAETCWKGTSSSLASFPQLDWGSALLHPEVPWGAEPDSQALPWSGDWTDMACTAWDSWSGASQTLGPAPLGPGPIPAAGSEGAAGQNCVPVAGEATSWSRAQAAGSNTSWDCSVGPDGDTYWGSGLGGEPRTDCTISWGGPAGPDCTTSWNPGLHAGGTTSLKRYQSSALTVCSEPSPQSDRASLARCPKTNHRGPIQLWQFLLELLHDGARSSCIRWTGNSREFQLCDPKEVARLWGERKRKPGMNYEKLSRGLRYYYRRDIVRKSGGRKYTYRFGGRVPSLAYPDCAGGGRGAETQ
The note with it: protein: recombinant; tags: N-terminal GST; dsDNA, one strand shown. Summed up:
as §1

In a further test the target is T5, ELF3 (Homo sapiens, UniProt P78545 1-371).
T5 sequence: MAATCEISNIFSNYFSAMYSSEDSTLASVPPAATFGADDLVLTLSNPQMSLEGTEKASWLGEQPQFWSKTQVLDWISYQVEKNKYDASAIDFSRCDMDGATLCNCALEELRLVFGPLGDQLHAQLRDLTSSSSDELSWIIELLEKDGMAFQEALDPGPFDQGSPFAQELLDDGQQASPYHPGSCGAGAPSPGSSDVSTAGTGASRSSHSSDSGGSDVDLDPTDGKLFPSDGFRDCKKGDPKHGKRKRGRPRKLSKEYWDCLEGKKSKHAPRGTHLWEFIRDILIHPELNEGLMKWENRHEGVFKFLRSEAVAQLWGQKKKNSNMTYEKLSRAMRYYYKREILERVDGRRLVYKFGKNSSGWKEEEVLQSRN
The note with it: protein: recombinant; tags: N-terminal GST; dsDNA, one strand shown. Summed up:
as §1

The target of the next test is CRX (Homo sapiens, UniProt O43186 1-299). The conditions noted are these: protein: recombinant; tags: N-terminal GST; dsDNA, one strand shown. Summed up: as §1
A further test has as its target ETV1 (Homo sapiens, UniProt P50549 1-477). The conditions noted are these: protein: recombinant; tags: N-terminal GST; dsDNA, one strand shown. Summed up: as §1
The target in another test is T6, ERF (Homo sapiens, UniProt P50548 1-548).
T6 sequence: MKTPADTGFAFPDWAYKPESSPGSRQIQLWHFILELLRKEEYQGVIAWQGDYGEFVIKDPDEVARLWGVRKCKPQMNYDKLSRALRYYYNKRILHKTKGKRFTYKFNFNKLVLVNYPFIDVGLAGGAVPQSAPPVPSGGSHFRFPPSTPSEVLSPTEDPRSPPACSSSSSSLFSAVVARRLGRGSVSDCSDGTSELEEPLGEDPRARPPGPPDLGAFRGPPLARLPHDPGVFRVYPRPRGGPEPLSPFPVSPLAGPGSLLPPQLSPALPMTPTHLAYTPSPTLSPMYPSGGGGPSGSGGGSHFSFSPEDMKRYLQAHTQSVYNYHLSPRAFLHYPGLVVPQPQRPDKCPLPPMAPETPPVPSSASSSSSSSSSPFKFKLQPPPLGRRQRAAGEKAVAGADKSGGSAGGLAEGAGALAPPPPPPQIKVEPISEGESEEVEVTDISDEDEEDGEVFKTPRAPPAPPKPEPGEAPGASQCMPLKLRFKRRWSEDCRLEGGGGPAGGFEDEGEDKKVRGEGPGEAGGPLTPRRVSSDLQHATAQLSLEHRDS
The conditions noted are these: protein: recombinant; tags: N-terminal GST; dsDNA, one strand shown. Summed up: as §1

The next test deals with T7, ETV3L (Homo sapiens, UniProt Q6ZN32 1-361).
T7 sequence: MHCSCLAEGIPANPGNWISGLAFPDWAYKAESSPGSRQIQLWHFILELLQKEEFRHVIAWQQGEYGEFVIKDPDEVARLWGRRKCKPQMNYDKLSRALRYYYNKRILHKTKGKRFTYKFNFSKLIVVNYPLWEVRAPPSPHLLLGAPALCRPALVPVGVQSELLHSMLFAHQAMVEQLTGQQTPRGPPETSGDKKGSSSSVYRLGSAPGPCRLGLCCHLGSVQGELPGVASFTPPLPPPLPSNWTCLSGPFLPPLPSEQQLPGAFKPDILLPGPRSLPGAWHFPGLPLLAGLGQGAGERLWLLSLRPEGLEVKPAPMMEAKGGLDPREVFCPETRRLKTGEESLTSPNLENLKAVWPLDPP
The note with it: protein: recombinant; tags: N-terminal GST; dsDNA, one strand shown. Summed up: as §1

The target in another test is T8, ETS2 (Homo sapiens, UniProt P15036 1-469).
T8 sequence: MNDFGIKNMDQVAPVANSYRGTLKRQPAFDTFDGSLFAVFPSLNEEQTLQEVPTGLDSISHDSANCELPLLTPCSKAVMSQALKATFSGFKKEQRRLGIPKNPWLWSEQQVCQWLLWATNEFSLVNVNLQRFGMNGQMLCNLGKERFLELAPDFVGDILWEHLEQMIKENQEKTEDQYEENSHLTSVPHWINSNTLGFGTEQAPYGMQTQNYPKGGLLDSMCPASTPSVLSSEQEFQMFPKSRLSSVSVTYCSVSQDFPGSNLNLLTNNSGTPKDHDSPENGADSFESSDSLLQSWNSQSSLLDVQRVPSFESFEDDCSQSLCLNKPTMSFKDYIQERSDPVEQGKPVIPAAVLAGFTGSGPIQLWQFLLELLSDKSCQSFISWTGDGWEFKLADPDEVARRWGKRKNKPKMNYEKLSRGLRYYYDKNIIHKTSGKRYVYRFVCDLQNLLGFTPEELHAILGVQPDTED
The note with it: protein: recombinant; tags: N-terminal GST; dsDNA, one strand shown. Summed up:
as §1

The next test has as its target T9, SPDEF (Homo sapiens, UniProt O95238 1-335).
T9 sequence: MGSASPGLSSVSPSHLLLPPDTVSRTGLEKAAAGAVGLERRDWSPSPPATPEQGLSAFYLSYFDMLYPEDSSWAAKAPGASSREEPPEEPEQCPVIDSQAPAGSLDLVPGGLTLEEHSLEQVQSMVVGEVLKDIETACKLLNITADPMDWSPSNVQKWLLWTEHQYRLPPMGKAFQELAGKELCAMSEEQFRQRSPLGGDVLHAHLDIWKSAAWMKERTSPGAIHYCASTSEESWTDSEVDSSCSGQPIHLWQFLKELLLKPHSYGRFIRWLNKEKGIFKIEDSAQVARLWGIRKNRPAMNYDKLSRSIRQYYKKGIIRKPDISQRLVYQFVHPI
The conditions noted are these: protein: recombinant; tags: N-terminal GST; dsDNA, one strand shown. Summed up: as §1

Another test deals with T10, ETV7 (Homo sapiens, UniProt Q9Y603 1-341).
T10 sequence: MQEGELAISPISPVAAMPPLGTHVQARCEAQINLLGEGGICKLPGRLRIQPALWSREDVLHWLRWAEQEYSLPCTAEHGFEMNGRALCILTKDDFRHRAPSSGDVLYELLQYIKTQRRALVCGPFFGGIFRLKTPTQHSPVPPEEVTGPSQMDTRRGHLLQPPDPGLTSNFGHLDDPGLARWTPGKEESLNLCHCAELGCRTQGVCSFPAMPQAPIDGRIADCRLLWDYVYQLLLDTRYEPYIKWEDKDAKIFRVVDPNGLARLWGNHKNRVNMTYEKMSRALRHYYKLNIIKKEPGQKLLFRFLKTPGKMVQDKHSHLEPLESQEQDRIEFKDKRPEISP
The note with it: protein: recombinant; tags: N-terminal GST; dsDNA, one strand shown. Summed up: as §1

For a further test, the target named is T11, ELF5 (Homo sapiens, UniProt Q9UKW6-2 1-255).
T11 sequence: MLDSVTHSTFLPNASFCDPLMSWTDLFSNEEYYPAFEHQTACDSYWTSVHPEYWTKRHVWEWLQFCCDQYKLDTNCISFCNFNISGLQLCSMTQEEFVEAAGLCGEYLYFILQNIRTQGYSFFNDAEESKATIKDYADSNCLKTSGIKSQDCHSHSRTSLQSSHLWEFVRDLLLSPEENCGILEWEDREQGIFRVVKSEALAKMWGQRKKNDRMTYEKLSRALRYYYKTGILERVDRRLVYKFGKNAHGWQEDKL
The note with it: protein: recombinant; tags: N-terminal GST; dsDNA, one strand shown. Summed up:
as §1

The target in the next test is T12, ETV3 (Homo sapiens, UniProt P41162-2 1-143).
T12 sequence: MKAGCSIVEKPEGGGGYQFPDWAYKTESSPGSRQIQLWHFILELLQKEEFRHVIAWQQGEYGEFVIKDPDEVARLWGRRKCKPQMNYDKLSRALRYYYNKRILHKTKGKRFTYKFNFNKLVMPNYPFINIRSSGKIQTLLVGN
The conditions noted are these: protein: recombinant; tags: N-terminal GST; dsDNA, one strand shown. Summed up:
as §1

The next test concerns the target ETV6 (Homo sapiens, UniProt P41212 1-452). The conditions noted are these: protein: recombinant; tags: N-terminal GST; dsDNA, one strand shown. Summed up: as §1

Sequence of HSF1 (Q00613 whole entry): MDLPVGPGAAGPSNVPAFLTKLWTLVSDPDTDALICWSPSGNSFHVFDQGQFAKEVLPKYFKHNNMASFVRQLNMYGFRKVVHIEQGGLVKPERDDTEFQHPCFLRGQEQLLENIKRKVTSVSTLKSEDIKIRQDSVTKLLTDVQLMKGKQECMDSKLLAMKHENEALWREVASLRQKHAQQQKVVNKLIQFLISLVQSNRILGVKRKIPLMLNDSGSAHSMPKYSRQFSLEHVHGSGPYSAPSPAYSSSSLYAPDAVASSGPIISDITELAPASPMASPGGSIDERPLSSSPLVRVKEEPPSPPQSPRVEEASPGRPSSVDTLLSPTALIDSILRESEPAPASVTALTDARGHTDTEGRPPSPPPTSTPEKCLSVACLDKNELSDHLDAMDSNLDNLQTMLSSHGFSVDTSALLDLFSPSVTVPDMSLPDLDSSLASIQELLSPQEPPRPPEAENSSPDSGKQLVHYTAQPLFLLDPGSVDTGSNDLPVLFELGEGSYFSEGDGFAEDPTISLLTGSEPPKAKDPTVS
Sequence of CRX (O43186 whole entry): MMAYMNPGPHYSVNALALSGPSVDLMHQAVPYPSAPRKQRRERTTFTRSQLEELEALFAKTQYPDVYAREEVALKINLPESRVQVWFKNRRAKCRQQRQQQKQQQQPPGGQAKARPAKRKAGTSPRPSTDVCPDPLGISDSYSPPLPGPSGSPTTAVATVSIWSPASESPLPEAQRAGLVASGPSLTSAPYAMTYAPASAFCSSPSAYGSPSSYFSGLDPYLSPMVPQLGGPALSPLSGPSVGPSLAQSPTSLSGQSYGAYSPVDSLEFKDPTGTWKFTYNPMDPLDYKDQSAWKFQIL
Sequence of ELF4 (Q99607 whole entry): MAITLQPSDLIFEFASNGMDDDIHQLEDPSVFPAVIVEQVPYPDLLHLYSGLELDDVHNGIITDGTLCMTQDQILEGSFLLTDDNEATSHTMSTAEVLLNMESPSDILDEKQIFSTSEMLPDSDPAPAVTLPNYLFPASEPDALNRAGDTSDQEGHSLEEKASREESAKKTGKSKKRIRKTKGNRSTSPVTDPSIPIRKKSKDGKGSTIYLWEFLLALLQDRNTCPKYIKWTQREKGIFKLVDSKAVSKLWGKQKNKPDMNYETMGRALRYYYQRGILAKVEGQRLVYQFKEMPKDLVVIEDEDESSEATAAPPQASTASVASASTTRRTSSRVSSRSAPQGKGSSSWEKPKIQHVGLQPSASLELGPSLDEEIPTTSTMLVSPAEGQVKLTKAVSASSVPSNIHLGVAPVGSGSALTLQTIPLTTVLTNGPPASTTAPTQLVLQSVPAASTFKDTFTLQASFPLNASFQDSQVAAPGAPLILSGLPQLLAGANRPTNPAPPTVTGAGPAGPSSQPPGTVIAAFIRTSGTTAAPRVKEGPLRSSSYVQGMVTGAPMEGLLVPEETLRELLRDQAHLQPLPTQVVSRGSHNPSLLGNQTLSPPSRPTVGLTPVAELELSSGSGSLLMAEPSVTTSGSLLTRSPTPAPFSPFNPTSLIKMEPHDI
Sequence of ETV6 (P41212 whole entry): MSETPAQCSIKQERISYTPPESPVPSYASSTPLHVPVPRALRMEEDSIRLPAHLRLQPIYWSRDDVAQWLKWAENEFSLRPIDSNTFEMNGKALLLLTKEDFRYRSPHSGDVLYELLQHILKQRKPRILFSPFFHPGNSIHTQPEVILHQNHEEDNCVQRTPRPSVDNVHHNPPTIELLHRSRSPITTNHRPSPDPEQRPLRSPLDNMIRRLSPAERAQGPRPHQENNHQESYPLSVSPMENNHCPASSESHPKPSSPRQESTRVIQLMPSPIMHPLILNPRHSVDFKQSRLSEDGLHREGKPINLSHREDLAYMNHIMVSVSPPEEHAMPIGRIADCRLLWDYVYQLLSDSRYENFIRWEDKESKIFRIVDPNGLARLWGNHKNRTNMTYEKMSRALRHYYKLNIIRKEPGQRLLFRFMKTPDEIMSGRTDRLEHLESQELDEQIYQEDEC
Sequence of ETV5 (P41161 whole entry): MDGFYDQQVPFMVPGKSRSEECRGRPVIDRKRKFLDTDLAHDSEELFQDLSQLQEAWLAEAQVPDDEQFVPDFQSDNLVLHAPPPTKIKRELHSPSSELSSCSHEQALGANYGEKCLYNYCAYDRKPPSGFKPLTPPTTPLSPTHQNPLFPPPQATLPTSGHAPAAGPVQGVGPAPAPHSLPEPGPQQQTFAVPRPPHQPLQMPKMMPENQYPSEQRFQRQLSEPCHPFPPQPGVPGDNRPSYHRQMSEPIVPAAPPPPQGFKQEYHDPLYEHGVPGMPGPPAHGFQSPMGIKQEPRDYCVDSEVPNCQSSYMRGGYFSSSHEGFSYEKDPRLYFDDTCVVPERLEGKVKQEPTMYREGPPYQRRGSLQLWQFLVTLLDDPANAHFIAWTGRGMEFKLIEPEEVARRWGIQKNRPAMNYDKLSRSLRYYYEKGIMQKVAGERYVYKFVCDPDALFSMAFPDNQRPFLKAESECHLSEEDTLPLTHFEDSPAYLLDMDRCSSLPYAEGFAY
Sequence of ETV1 (P50549 whole entry): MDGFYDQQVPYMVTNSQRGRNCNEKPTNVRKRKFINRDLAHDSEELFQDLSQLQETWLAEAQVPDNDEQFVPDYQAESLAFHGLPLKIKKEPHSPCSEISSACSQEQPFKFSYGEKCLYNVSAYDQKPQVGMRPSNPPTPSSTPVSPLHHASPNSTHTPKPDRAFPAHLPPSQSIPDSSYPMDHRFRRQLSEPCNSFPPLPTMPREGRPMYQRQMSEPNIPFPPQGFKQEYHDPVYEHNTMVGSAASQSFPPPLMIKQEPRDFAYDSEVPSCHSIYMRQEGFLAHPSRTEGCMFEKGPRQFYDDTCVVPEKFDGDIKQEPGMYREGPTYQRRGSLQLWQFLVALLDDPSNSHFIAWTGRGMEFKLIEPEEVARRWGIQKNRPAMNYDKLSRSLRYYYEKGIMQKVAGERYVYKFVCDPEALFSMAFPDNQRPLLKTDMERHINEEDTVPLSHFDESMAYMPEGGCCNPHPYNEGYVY

Consider ATTTAT, for which the binding signal was 1.34 fold enrichment (6-mer frequency, TF over GST control) in the test with FEV; 1.41 fold enrichment (6-mer frequency, TF over GST control) in the test with ETV5; 1.68 fold enrichment (6-mer frequency, TF over GST control) in the test with HSF1; 1.49 fold enrichment (6-mer frequency, TF over GST control) with SPIC; 1.35 fold enrichment (6-mer frequency, TF over GST control) with ELF4; 1.53 fold enrichment (6-mer frequency, TF over GST control) with ELK4. The binding signal with ETV2 was 1.44 fold enrichment (6-mer frequency, TF over GST control); with ELF3 it was 1.46 fold enrichment (6-mer frequency, TF over GST control); in the test with CRX, 2.19 fold enrichment (6-mer frequency, TF over GST control); with ETV1, 1.43 fold enrichment (6-mer frequency, TF over GST control); with ERF, 1.51 fold enrichment (6-mer frequency, TF over GST control); with ETV3L, 1.54 fold enrichment (6-mer frequency, TF over GST control). The binding signal is 1.47 fold enrichment (6-mer frequency, TF over GST control) in the test with ETS2; 1.4 fold enrichment (6-mer frequency, TF over GST control) in the test with SPDEF; 1.48 fold enrichment (6-mer frequency, TF over GST control) with ETV7; 1.39 fold enrichment (6-mer frequency, TF over GST control) in the test with ELF5; 1.41 fold enrichment (6-mer frequency, TF over GST control) with ETV3; 1.4 fold enrichment (6-mer frequency, TF over GST control) with ETV6.

For the origin of these results see PMC7862700, “An all-to-all approach to the identification of sequence-specific readers for epigenetic DNA modifications on cytosine”.
